# Measured values as given in PubChem BioAssay AID2018 (Sanford-Burnham Center for Chemical Genomics, 2009).
# Among all 1,200 compounds or so, about 600 (50%) were called active. Cut-off read from the data, not from the text of the source: active = inhibition above about 42%; inactive = the rest. The set was probably picked from earlier hits. The list shows a part of the results. Results with a measured potency or affinity are listed apart.
# Target: SUMO-conjugating enzyme UBC9 (Homo sapiens) (UniProt P63279)
# Sequence (P63279 whole entry, looked up): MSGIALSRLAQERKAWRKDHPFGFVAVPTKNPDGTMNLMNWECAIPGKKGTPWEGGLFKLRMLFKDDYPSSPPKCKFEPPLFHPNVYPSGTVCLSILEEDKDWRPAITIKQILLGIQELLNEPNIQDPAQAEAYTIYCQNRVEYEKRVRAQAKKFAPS
# Experiment: blockers of UBC9-mediated SUMO conjugation – biochemical, AlphaScreen, SUMOylation inhibitor project, confirmation (AID 2018)
# Conditions: AlphaScreen in vitro SUMOylation assay; at 35 µM; stronger effect = higher value
row,Compound,inhibition
1,Cc1oc2c(c1C(=O)O)C(=O)c1ccccc1C2=O,86.7% (active)
2,COc1ccc(CC2=C(O)c3ccccc3C(=O)C2=O)cc1,19.6% (inactive)
3,Cc1nc2ccc(-c3nc4cc(N)ccc4o3)cc2[nH]1,-11.6% (inactive)
4,COc1ccc2c(c1)CC/C(=C\C=C\c1ccccc1)C2=O,31.7% (inactive)
5,Nc1ccc(N(CCO)CCO)cc1,38.6% (inactive)
6,C(=N\C(/N=C/c1ccco1)c1ccco1)/c1ccco1,30% (inactive)
7,Cc1ccc(N/N=C2\CC(=O)c3ccccc32)cc1Cl,78.3% (active)
8,Cc1ccc(/C=C(\C#N)C(=O)Nc2cccc3ncccc23)o1,23.5% (inactive)
9,CCc1nc2sc(C(C)=O)c(N)c2c2c1CCCC2,-13% (inactive)
10,Cc1ccc(C)c(S(=O)(=O)C(C#N)c2nc3ccccc3nc2N2CC(C)OC(C)C2)c1 (configuration not stated),4.8% (inactive)
11,O=C(/C=C\c1ccco1)c1ccc(NC(=O)c2ccco2)cc1,56.4% (active)
12,Cc1ccc(/C=C2\SC(=S)N(c3cccnc3)C2=O)o1,33.6% (inactive)
13,Cc1c(N=C2C=CC(=O)c3ccccc32)c(=O)n(-c2ccccc2)n1C,102% (active)
14,O=C1NC(=O)c2cc(NC(=O)C3CCCCC3)ccc21,8.7% (inactive)
15,Cc1ccc(NC(=S)Nc2cccc3ccccc23)cc1F,3.1% (inactive)
16,COCCNC(=O)CCC1CCN(Cc2ccc(-c3ccccc3)cc2)CC1,-1.3% (inactive)
17,CSCC[C@H](NC(=O)Cc1c(C)c2c(cc(C)c3c(C)c(C)oc32)oc1=O)C(=O)O,19.6% (inactive)
18,Cc1nn2c3c(cnc2c1-c1ccc(Cl)cc1)C(=O)CC(c1ccco1)C3 (configuration not stated),9.7% (inactive)
19,Cc1cc2c(NC(=O)Nc3ccccc3)cccc2nn1,26.1% (inactive)
20,N#Cc1c(N(CCO)CCO)nc(N)c2c(N)nc3c(c12)CC(=O)N3Cc1cccs1,52.9% (active)
21,Cc1ccc(C)c(S(=O)(=O)C(C#N)c2nc3ccccc3nc2N2CCOCC2)c1 (configuration not stated),9.2% (inactive)
22,Cc1c(CC(=O)N2CCN(C(=O)C3COc4ccccc4O3)CC2)c(=O)oc2c(C)c(O)ccc12 (configuration not stated),17.7% (inactive)
23,COc1ccc(NCc2ccc([N+](=O)[O-])s2)c(OC)c1,87% (active)
24,Cc1cc(C)c(S(=O)(=O)NCC23C=CC(O2)C2C(=O)N(c4ccccc4)C(=O)C23)c(C)c1 (configuration not stated),-6.4% (inactive)
25,NC(=O)C1CCN(C2=C(NS(=O)(=O)c3ccccc3)C(=O)c3ccccc3C2=O)CC1,35.9% (inactive)

row,Compound,inhibition
1,N#Cc1sc2nc(-c3ccccc3)cc(-c3ccco3)c2c1N,96.1% (active)
2,COC(=O)/C(=C\Nc1ccc(Cl)cc1Cl)NC(=O)c1ccc(OC)cc1,22.8% (inactive)
3,CC(C)(C)C(=O)NC(Nc1cccc2cccnc12)C(Cl)(Cl)Cl (configuration not stated),7.9% (inactive)
4,O=C(NCCc1csc(-c2ccccc2)n1)c1c(F)cccc1Cl,-8.6% (inactive)
5,O=S(=O)(Nc1ccc2c(c1)nc1n2CCN(Cc2ccccc2)C1)c1ccccc1,-3.3% (inactive)
6,Cc1ccc(-n2c(SCC(=O)N/N=C/c3ccccc3C(=O)O)nnc2-c2ccc(Cl)cc2)cc1,3.5% (inactive)
7,COCCCn1c(C(=O)N2CC(C)OC(C)C2)cc2c(=O)n3ccccc3nc21 (configuration not stated),-18.6% (inactive)
8,Cc1nn2cc(-c3ccccc3)nc2[nH]c1=O,9.6% (inactive)
9,Nc1nc(-c2ccco2)c(-c2ccco2)s1,55.9% (active)
10,O=C1NNC(c2ccccc2)=N/C1=C\c1ccccc1Cl,101% (active)
11,CC(=O)NC1C(=O)N(CCN2CCOCC2)c2ccc(Br)cc21 (configuration not stated),99% (active)
12,O=C1N/C(=N/N=C/c2ccccc2O)SC1Cc1ccc(F)cc1 (configuration not stated),7.4% (inactive)
13,Cc1cc(C)c(S(=O)(=O)Nc2cc(SCC(=O)O)c(O)c3ccccc23)cc1C,43.1% (active)
14,COc1ccc(NC(=S)Nc2ccc3nsnc3c2)cc1,101% (active)
15,CCOCCCN1CN(Cc2ccco2)CNC1=S,4.1% (inactive)
16,Cc1ccc(S(=O)(=O)C(C#N)c2nc3ccccc3nc2N2CC(C)OC(C)C2)cc1C (configuration not stated),22.8% (inactive)
17,COCCNC(=O)c1c(N)n(CCCn2ccnc2)c2nc3ccccc3nc12,5.2% (inactive)
18,Nc1c(N2CCOCC2)cc(Cl)c2nonc12,-2.8% (inactive)
19,CC1=NN(c2ccc(F)cc2)C(=O)C1C(c1cccc(O)c1)c1c(C)[nH]n(-c2ccc(F)cc2)c1=O (configuration not stated),89.4% (active)
20,COc1ccc(-n2nc3cc(C)c(N)c(Br)c3n2)cc1,18.3% (inactive)
21,COc1ccccc1/C=C/CN1CCN(c2ccccc2)CC1,29.6% (inactive)
22,CNc1nnc(-c2cc3ccccc3oc2=O)s1,28.9% (inactive)
23,Clc1ccc(C2=CSC3=Nc4cccc5cccc(c45)N23)cc1,101% (active)
24,COCCn1c(-c2ccco2)nc2nc3ccccc3nc21,19.2% (inactive)
25,CC(=O)C1C(=O)C=C(c2ccco2)CC1c1ccccc1 (configuration not stated),-5.3% (inactive)

row,Compound,inhibition
1,CCOc1ccc(S(=O)(=O)N2CCCC(C(=O)NCc3ccco3)C2)cc1 (configuration not stated),4.2% (inactive)
2,S=c1[nH]nc(-c2cc(-c3ccco3)[nH]n2)n1-c1ccccc1Cl,96.5% (active)
3,COc1ccc(OC)c(/C=N/NC(=O)CCc2ccc(O)c(O)c2)c1,18.5% (inactive)
4,Oc1ccc(C2Nc3cccc4cccc(c34)N2)c(O)c1,86.1% (active)
5,CCOc1cc2c(C#N)c(N3CCOCC3)nc(N)c2c(N)n1,44.2% (active)
6,Nc1ccc2c(c1)C/C(=C/c1ccco1)C2=O,13.8% (inactive)
7,O=C(Nc1cccc2cccc(NC(=O)c3ccco3)c12)c1ccco1,36.3% (inactive)
8,Cc1cc[n+](-c2[nH]c(=O)sc2/C=N/N=C(\[O-])c2ccncc2)cc1,-9.7% (inactive)
9,O=C1C2C3C=CC(C4CC34)C2C(=O)N1CCc1ccccc1 (configuration not stated),-31.9% (inactive)
10,CC(C)CNC1=CC(=O)CC(c2ccco2)C1 (configuration not stated),0.4% (inactive)
11,Cc1ccc(-c2nn(-c3ccccc3)cc2/C=C2\SC(=S)N(CCCCCC(=O)O)C2=O)o1,74.8% (active)
12,CCOC(=O)C1=C(C)NC(=O)CC1c1cc2c(cc1[N+](=O)[O-])OCO2 (configuration not stated),14.6% (inactive)
13,COc1ccc2ccc3c(c2c1)N=C[C@]1(O3)N(C)c2ccccc2C1(C)C,27.7% (inactive)
14,COc1ccc2c(c1)Cc1sc(NC(C)=O)nc1-2,41.3% (inactive)
15,CCN(CC)Cc1c(O)ccc2c(=O)c(Oc3ccccc3OC)coc12,3.9% (inactive)
16,CC(C)(C)OC(=O)c1c(N)n(CCCN2CCCC2=O)c2nc3ccccc3nc12,-0.3% (inactive)
17,O=C(Nc1cccc(N=Cc2cc(Br)cc(Br)c2O)c1)c1ccco1,24.9% (inactive)
18,O=[N+]([O-])c1cc(CN2CCN(c3cccc(C(F)(F)F)c3)CC2)c2cccnc2c1O,64.3% (active)
19,NS(=O)(=O)c1ccc(-c2ccc(/C=C3\NC(=S)NC3=O)o2)cc1,70.9% (active)
20,O=C(CCc1ccccc1)NNc1cc(N2CCCCC2)nc(N2CCCCC2)n1,50% (active)
21,COc1ccc2c(c1)-c1nc(/N=C/c3ccc(O)cc3)sc1CC2,30.9% (inactive)
22,CC(=O)Nc1ccc(-c2nc3ccc(NC(C)=O)cc3o2)cc1,25.1% (inactive)
23,Nc1c(C(=O)NCc2ccco2)c2nc3ccccc3nc2n1CCc1ccccc1F,2.7% (inactive)
24,C=CCN1C(=O)N(/C=C/C)c2cccc3cccc1c23,-14.9% (inactive)
25,CN(C(=S)Nc1cccnc1)c1ccc(O)cc1,19.3% (inactive)

row,Compound,inhibition
1,C/C(=N\NC(=O)c1cc(O)ccc1O)c1cccc(NC(=O)c2ccc(Cl)cc2)c1,94.8% (active)
2,NC1=NC(c2ccc(Cl)cc2)N(c2ccc(S(N)(=O)=O)cc2)C(N)=N1 (configuration not stated),25.2% (inactive)
3,Cc1ccc(C(=O)NC(C)c2nc3ccccc3n2CC(=O)Nc2c(C)cc(C)cc2C)cc1 (configuration not stated),5.3% (inactive)
4,O=C(COC(=O)c1cc(-c2cccs2)nc2ccccc12)NCc1ccco1,7.3% (inactive)
5,Cc1cccc(NC2=C(NCCO)C(=O)c3ccccc3C2=O)c1,82% (active)
6,O=C1S/C(=C\C=C\c2ccco2)C(=O)N1c1ccc(O)cc1,40.4% (inactive)
7,C=CCc1cccc(/C=N/NC(=O)CNc2cccc3ccccc23)c1O,25.1% (inactive)
8,CCN(c1ccccc1)S(=O)(=O)c1ccc(Cl)c(NC(=O)COC(=O)c2cc(O)c3ccccc3c2O)c1,73% (active)
9,COc1cc(/C=N/NC(=O)c2cc(-c3ccco3)nc3ccccc23)cc(OC)c1O,55.1% (active)
10,CSc1nnc(SCc2nc3sc(C(=O)O)c(C)c3c(=O)[nH]2)s1,89.8% (active)
11,CCC(NC(=O)Nc1ccc(O)cc1)(C(F)(F)F)C(F)(F)F,-10.3% (inactive)
12,O=C(O)CCC(=O)Nc1ccccc1C(=O)Nc1ccccc1,-5.9% (inactive)
13,CCc1c(C)c2cc(Cl)c(O)c(CN(C)C)c2oc1=O,14.3% (inactive)
14,COCCn1c(N)c(C#N)c2nc3ccccc3nc21,29.5% (inactive)
15,O=C(/C=C/c1ccco1)NC(=S)NNC(=O)c1ccco1,-483% (inactive)
16,Cc1ccc(C)c(S(=O)(=O)Nc2cc(SCC(=O)O)c(O)c3ccccc23)c1,51.2% (active)
17,O=C(NNc1cc(N2CCOCC2)nc(N2CCOCC2)n1)c1ccc(Cl)c(Cl)c1,66.9% (active)
18,Cc1nc2c3cc(F)ccc3n(Cc3ccc(F)cc3)c2s1,20.7% (inactive)
19,O=C(CN1C(=O)CSC1=O)Nc1ccc(C(=O)O)cc1,-7.6% (inactive)
20,N#CC1=C(N)Oc2n[nH]c(-c3cccs3)c2C1c1ccoc1 (configuration not stated),24.4% (inactive)
21,CC(C)c1ccc(NC(=S)Nc2cccc3ccccc23)cc1,24.3% (inactive)
22,Nc1nnc(CC(=O)N/N=C/c2cc([N+](=O)[O-])cc(Br)c2O)s1,102% (active)
